IL1B secr inh – inhibitors of inflammasome signaling (IL-1 beta secretion). THP-1 LPS/ATP IL-1B secretion, AlphaLISA, 16 h; active compounds read low. activity change, % at 57.5 µM. 360,000 compounds, 4.7% hits. AID 743279; in the data active = activity change below about -50%; inconclusive = mostly about -30% to -49%
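THP-1 cells pretreated 1 hr with compounds (up to 57.5 uM final), then stimulated with LPS (250 ng/mL final) plus ATP (1.25 mM final); secreted IL-1B measured by AlphaLISA after 16 hr, decreased signal indicating inhibition.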
DT40 TDP1 no CPT – qHTS for Inhibitors of human tyrosyl-DNA phosphodiesterase 1 (TDP1): qHTS in cells in absence of CPT. AID 686978, 2013. Potency, µM (titrated, usually from 46.2 µM), inactives show at the highest dose activity change, negative = growth inhibition, hits mostly inhibitors. DT40 Tdp1-/- hTDP1 cells, no CPT, ATP luminescence, 48 h. 420,000 compounds, 15% hits; note: potency is the fitted concentration of half-maximal effect; nearly all actives have a fitted effect of over 55% in size
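Chicken DT40 Tdp1-/- cells stably complemented with human TDP1 were seeded at 400 cells/well with DMSO in place of 20 nM camptothecin. After compound pinning, cells grew at least 48 hr at 37 °C; viability read by CellTiter-Glo luminescence.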
HT1080 IDH1KD tx – toxicity to HT-1080 IDH1 knockdown cells (counter line). 360,000 compounds, 2% hits. Potency, µM (highest dose often 46.1 µM), inactives show top-dose activity, negative = toxicity, usual class: cytotoxic. HT-1080 IDH1 knockdown viability, ATP luminescence, 48 h;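 note: potency is the fitted concentration of half-maximal effect; 0% = DMSO wells and -100% = cell-free medium wells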
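After a 2 h attachment period, IDH1KD HT-1080 cells took pin-transferred compound for 48 h at 37 °C; ATP-based luminescence after 10 min room-temperature reagent incubation reported viability.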
TDP1 cell CPT – DT40-hTDP1 cell growth loss with CPT; chicken DT40 Tdp1-/-;hTDP1 cells + 20 nM CPT, ATP luminescence, 48 h; Potency, µM (doses to about 46.2 µM), for the others: at the highest dose activity change, negative = growth inhibition, hits mostly inhibitors; 420,000 compounds, 12% hits; AID 686979; note: potency is the fitted concentration of half-maximal effect; nearly all actives have a fitted effect of over 55% in size
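Chicken DT40 Tdp1-/- cells complemented with human TDP1, 400 cells/well, exposed to compounds plus 20 nM camptothecin for at least 48 h at 37 C; viability read as ATP content by CellTiter-Glo luminescence.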
HT1080-NT tox – kills 2HG-producing HT-1080-NT fibrosarcoma cells; HT-1080-NT fibrosarcoma viability, CellTiter-Glo ATP luminescence, 48 h; Potency, µM (titrated, usually from 46.1 µM), inactives show at the highest dose activity, negative = less viability, actives largely listed as cytotoxic; 360,000 compounds, 1.6% hits;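 note: NT is the 2HG producing partner of a matched IDH1 knockdown line; potency is the fitted concentration of half-maximal effect; 0% = DMSO-treated cells and -100% = media-only wells without cells; nearly all actives have a fitted effect of over 55% in size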
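HT-1080-NT fibrosarcoma cells (2HG-overproducing), 750 cells/well in RPMI with 5% FBS, dosed after 2 h and incubated 48 h at 37C. CellTiter-Glo luminescence normalized to DMSO and no-cell wells; concentration-response curves fitted and classed.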
Numbers without * were called inactive; [ ] = dose if it differs, or a comment. Shown are actives, neighbours in structure and some others; about 19% of the full set was active somewhere. Unless noted, calls come from the whole dose curve; as a rule, active = well fitted curve in the direction sought with a large enough effect; inconclusive = small, poorly fitted or top-dose-only effect, or another doubt; inactive = no such curve, though single readings can be large; an effect the other way counts as inactive or inconclusive. Unless noted, % is set by controls: 0 for no effect and ±100 for the full control effect.

`CCOC(=O)C(C)Oc1cccc2c(=O)n(CC(=O)N3CCN(C(=O)OCC)CC3)ccc12` (centres undefined) gave IL1B secr inh -18, DT40 TDP1 no CPT -21%, HT1080 IDH1KD tx 8%, TDP1 cell CPT -6% and HT1080-NT tox 23%.
Cc1[nH]n(-c2ccc([N+](=O)[O-])cc2)c(=O)c1C=NCC1CCCO1 (centres undefined) was read as IL1B secr inh 10, DT40 TDP1 no CPT 10µM*, HT1080 IDH1KD tx -17%, TDP1 cell CPT 10µM* and HT1080-NT tox -26%.
`CCc1ccc(OCCNC(=O)c2cc(SC)ccc2Cl)cc1` gave IL1B secr inh -10, DT40 TDP1 no CPT inconclusive, HT1080 IDH1KD tx 0%, TDP1 cell CPT inconclusive and HT1080-NT tox -6%.
`COc1ccc2c(c1)C(SCC(=O)NCCc1ccc(Cl)cc1)CC(C)(C)O2` (centres undefined) gave IL1B secr inh -13, DT40 TDP1 no CPT inconclusive, HT1080 IDH1KD tx -15%, TDP1 cell CPT 16µM* and HT1080-NT tox -6%.
For CCOC(=O)c1c(C)oc2ncnc(N3CCN(c4ccccc4)CC3)c12 the results were DT40 TDP1 no CPT 8.2µM* and TDP1 cell CPT 8.2µM*.
Screening CCc1nc2cc(C(=O)N[C@H]3CCCCNC3=O)cc(NC(=O)c3ccccc3OC)c2n1C returned DT40 TDP1 no CPT -14% and TDP1 cell CPT -15%.
For O=C(Cc1c(F)cccc1Cl)Nc1cc(S(=O)(=O)N2CCCCC2)ccc1N1CCOCC1 the results were IL1B secr inh -16, DT40 TDP1 no CPT 16µM*, HT1080 IDH1KD tx -3%, TDP1 cell CPT inconclusive and HT1080-NT tox -12%.
Screening O=C(CCc1ccc(S(=O)(=O)NCCc2ccccc2)cc1)NCc1ccco1 returned IL1B secr inh -4, DT40 TDP1 no CPT inconclusive, HT1080 IDH1KD tx -4%[9.24 µM], TDP1 cell CPT -26% and HT1080-NT tox -28%.
Screening CCn1c(CN2CCC(C)CC2)nc2cc(S(=O)(=O)N3CCCCC3)ccc21 returned IL1B secr inh -10, DT40 TDP1 no CPT 13µM*, HT1080 IDH1KD tx 0%, TDP1 cell CPT inconclusive and HT1080-NT tox 1%.
CC(=O)Nc1cccc(-c2csc(C(C)(O)c3cccc(F)c3)n2)c1 (centres undefined) was read as IL1B secr inh 59, DT40 TDP1 no CPT inconclusive, HT1080 IDH1KD tx -9%, TDP1 cell CPT 23µM* and HT1080-NT tox -21%.
For CC(C)(C)c1ccc(C2CC2C(=O)N/N=C\c2ccc[nH]2)cc1 (centres undefined) the results were IL1B secr inh -61*, DT40 TDP1 no CPT inconclusive, HT1080 IDH1KD tx 1.6µM*, TDP1 cell CPT inconclusive and HT1080-NT tox 2.6µM*.
COc1ccc(CCNC(=O)c2c(C)oc3ncn(CC(C)C)c(=O)c23)c(OC)c1 was read as DT40 TDP1 no CPT 16µM* and TDP1 cell CPT 16µM*.
For O=C(NN1C(=O)/C(=C/C=C/c2ccccc2)SC1=S)c1ccncc1 the results were IL1B secr inh -72*, DT40 TDP1 no CPT -29%, HT1080 IDH1KD tx -7%, TDP1 cell CPT -9% and HT1080-NT tox -9%.
For COCCNc1nnc(SCC(=O)Nc2cc(-c3ccccc3)nn2-c2ccccc2)s1 the results were IL1B secr inh -3, DT40 TDP1 no CPT 16µM*, HT1080 IDH1KD tx 6%, TDP1 cell CPT 26µM* and HT1080-NT tox -9%.
`CC1CN(C(=O)c2ccc(NS(=O)(=O)c3ccc(C(C)(C)C)cc3)cc2)CC(C)O1` (centres undefined) gave IL1B secr inh 48, DT40 TDP1 no CPT 9.2µM*, HT1080 IDH1KD tx -15%, TDP1 cell CPT 15µM* and HT1080-NT tox -17%.
For Cc1nc(NC(=O)CC(C)C)sc1-c1csc(Nc2ccc(Cl)cc2)n1 the results were IL1B secr inh -2, DT40 TDP1 no CPT 15µM*, HT1080 IDH1KD tx -6%, TDP1 cell CPT inconclusive and HT1080-NT tox -15%.
Screening CCOC(=O)c1scc(-c2ccc(C)cc2)c1S(=O)(=O)Nc1ccc(F)c(F)c1 returned DT40 TDP1 no CPT inconclusive and TDP1 cell CPT -13%.
`CCOC(=O)C1CCCN(S(=O)(=O)c2cc(OCC(=O)NC3CCCCC3)c(C)cc2Cl)C1` (centres undefined) gave IL1B secr inh -7, DT40 TDP1 no CPT 18µM*, HT1080 IDH1KD tx -9%, TDP1 cell CPT 18µM* and HT1080-NT tox -3%.
For OCC1CCCN(c2nc3cc4c(cc3cc2CNCc2cccc(C(F)(F)F)c2)OCO4)C1 (centres undefined) the results were DT40 TDP1 no CPT -17% and TDP1 cell CPT -4%[9.04 µM].
Screening Cc1ccc2oc(=O)n(CC(=O)c3ccc(F)cc3)c2c1 returned IL1B secr inh 0, DT40 TDP1 no CPT -17%, HT1080 IDH1KD tx 4%, TDP1 cell CPT 5% and HT1080-NT tox 19%.
COc1ccc(OC)c(/C=C/C(=O)OCC(=O)Nc2nnc(-c3ccccc3)o2)c1 was read as IL1B secr inh 14, DT40 TDP1 no CPT -24%, HT1080 IDH1KD tx -14%, TDP1 cell CPT -17% and HT1080-NT tox -5%.
`O=C(c1cccs1)N1CCCC(N2CCN(c3cccc(C(F)(F)F)c3)CC2)C1` (centres undefined) gave IL1B secr inh inactive, DT40 TDP1 no CPT inconclusive, HT1080 IDH1KD tx -1%, TDP1 cell CPT inconclusive and HT1080-NT tox 0%.
Screening CCOC(=O)[C@H]1[C@H]2COc3ccc(Br)cc3[C@@H]2N2C(=O)c3c(C)cc(C)cc3NC(=O)[C@@]12C returned IL1B secr inh inconclusive, DT40 TDP1 no CPT inconclusive, HT1080 IDH1KD tx 2%, TDP1 cell CPT inconclusive and HT1080-NT tox 3%.
For C[C@H](CO)N1C[C@H](C)[C@H](CN(C)Cc2ccccc2)Oc2ccc(NC(=O)Nc3ccc(F)cc3)cc2C1=O the results were IL1B secr inh -16, DT40 TDP1 no CPT inconclusive, HT1080 IDH1KD tx inconclusive, TDP1 cell CPT inconclusive and HT1080-NT tox inconclusive.
Screening Cc1ccc2c(c1C)NC(=O)C21N2CCCC2C(C(=O)c2ccc3ccccc3c2)C12C(=O)Nc1ccccc12 (centres undefined) returned IL1B secr inh inconclusive, DT40 TDP1 no CPT 12µM*, HT1080 IDH1KD tx -17%, TDP1 cell CPT 23µM* and HT1080-NT tox 0%.
Screening NC(=O)SCC(=O)Nc1ccc(Cl)cc1 returned IL1B secr inh -89*, DT40 TDP1 no CPT inconclusive, HT1080 IDH1KD tx inconclusive, TDP1 cell CPT 21µM* and HT1080-NT tox inconclusive.
`c1cc2[nH]snc2c2nc(C3CC3)nc12` gave IL1B secr inh -86*, DT40 TDP1 no CPT 13µM*, HT1080 IDH1KD tx inconclusive, TDP1 cell CPT 18µM* and HT1080-NT tox -27%.

Screening data deposited in PubChem BioAssay by National Center for Advancing Translational Sciences (NCATS).
